# High-throughput results: PubChem BioAssay, several laboratories
# An excerpt weighted towards active compounds, which were near 27% of everything screened.
# CYP2C9 activ: activators of human CYP2C9; AID 1024; P11712; 1.4% of 96,000 active; activation factor at 5 µM; recombinant CYP2C9, luciferin-H conversion, luminescence; active compounds read high; factor 1 = untreated enzyme, 0 = blocked;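 active means activation factor of 2 or more for CYP2C9 at a 5 µM dose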;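 further: 0 = sulfaphenazole-blocked wells and 1 = vehicle-only wells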
# CYP2C9 inh: inhibitors of human CYP2C9; AID 777; P11712; CYP2C9 Supersomes, luciferin-H conversion, luminescence; inhibition, % at 5 µM; 20% of 96,000 active;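 active means blocking of liver enzyme CYP2C9 beyond about 50% at 5 µM, limit read from the data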
# CYP2C19 inhib: inhibitors of human CYP2C19. AID 778. inhibition, % at 5 µM. P33261. CYP2C19 Supersomes, luciferin-H EGE luminescence, 30 min. 21% of 96,000 active;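 active means CYP2C19 inhibition above a set limit at 5 µM in the primary screen, cut at about 50% in these data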;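 further: plate controls were negative control wells for no effect and 2.5 mM tranylcypromine positive control for full effect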
# Cav32 inh: human Cav3.2 channel inhibition, primary screen; Cav3.2-expressing cells, Fluo-4 calcium fluorescence FDSS; active compounds read low; B-score at 10 µM; 4% of 100,000 active;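 active means single-dose well whose peak fluorescence ratio is a statistical outlier from its plate by either plate-standardised score or position-corrected B-score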
# Target sequence (O95180 whole entry, looked up): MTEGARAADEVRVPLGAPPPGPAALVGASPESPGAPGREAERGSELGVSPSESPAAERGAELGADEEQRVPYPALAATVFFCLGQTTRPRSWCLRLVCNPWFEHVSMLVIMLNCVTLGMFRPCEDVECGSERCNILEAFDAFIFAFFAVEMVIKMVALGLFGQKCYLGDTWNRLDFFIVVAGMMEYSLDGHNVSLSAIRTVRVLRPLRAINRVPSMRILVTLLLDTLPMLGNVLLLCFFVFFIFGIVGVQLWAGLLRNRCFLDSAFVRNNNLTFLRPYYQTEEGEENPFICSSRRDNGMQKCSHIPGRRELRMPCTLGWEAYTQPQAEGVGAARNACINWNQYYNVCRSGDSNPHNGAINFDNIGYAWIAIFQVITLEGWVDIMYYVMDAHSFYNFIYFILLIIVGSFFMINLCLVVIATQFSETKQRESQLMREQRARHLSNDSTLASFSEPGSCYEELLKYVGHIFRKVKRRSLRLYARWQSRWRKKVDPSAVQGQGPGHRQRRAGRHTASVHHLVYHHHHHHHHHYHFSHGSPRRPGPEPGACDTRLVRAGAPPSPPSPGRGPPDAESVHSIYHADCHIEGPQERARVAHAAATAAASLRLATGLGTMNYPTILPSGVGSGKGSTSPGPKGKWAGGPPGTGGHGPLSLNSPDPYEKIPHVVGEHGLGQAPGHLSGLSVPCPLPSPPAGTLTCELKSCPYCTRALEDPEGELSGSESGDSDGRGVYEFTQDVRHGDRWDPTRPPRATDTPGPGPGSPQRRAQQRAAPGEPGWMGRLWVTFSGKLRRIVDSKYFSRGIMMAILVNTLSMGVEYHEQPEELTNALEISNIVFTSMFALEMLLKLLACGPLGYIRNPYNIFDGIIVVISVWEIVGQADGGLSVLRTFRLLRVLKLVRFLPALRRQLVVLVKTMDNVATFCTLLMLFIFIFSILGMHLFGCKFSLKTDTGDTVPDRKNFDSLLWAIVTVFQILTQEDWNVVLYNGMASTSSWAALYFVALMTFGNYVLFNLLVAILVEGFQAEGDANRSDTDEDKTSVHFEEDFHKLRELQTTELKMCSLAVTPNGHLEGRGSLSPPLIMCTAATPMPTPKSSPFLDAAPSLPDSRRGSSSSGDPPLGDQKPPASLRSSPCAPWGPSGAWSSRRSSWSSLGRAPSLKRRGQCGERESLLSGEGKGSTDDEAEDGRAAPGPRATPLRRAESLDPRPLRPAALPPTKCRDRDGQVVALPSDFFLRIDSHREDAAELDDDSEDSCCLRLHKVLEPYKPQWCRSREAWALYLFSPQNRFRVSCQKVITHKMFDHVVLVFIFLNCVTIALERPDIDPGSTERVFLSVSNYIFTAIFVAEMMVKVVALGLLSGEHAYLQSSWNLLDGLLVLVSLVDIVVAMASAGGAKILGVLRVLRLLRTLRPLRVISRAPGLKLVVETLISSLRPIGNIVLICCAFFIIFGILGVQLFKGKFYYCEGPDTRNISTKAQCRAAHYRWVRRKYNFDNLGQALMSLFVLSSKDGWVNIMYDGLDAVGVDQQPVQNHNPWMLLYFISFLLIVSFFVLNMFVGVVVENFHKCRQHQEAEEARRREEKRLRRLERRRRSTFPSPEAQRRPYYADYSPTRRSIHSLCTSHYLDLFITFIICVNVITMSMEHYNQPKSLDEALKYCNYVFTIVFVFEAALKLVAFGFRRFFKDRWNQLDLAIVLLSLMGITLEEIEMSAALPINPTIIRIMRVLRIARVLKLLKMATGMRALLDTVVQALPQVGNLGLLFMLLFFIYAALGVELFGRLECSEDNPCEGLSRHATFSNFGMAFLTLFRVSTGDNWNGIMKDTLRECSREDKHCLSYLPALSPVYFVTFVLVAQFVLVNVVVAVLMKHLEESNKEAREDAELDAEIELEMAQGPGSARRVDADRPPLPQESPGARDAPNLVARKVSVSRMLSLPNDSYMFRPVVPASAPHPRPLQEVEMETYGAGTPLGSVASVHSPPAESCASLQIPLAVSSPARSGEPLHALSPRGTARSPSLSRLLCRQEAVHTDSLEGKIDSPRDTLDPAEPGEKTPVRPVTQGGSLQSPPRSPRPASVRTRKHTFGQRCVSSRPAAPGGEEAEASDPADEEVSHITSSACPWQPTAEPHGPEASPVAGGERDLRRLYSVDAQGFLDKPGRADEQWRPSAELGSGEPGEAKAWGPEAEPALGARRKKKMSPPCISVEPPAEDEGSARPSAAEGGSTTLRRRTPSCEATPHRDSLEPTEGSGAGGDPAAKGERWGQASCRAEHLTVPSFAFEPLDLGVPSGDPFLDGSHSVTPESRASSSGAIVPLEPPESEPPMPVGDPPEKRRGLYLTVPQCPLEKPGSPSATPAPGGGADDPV
# CYP2C19 act: cytochrome P450 2C19 (human) activation; recombinant CYP2C19, luciferin-H EGE luminescence; active compounds read high; 0 = fully inhibited enzyme, 1 = untreated enzyme; activation factor at 5 µM; 96,000 tested, under 10 active;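 active means activation factor of at least 2 at 5 µM in the primary screen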;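 further: 0 = wells with 2.5 mM tranylcypromine and 1 = vehicle-only wells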
# * hit, by the source's call; nt = no result given.
SMILES,CYP2C9 activ,CYP2C9 inh,CYP2C19 inhib,Cav32 inh,CYP2C19 act
CCOc1ccc(CNC(=O)C(CC)n2nc(C)n3c(cc4occc43)c2=O)cc1OC (stereo not given),0.3,75*,20,-0.32,0.8
CNC(=O)c1ccsc1NC(=O)c1ccc(Cl)s1,0.3,68*,77*,nt,0.2
CCn1c(=O)cc(OCC(=O)N2CCN(c3cccc(C(F)(F)F)c3)CC2)c2ccccc21,1.2,-25,46,-4.1,0.5
O=C(COC(=O)c1cccnc1)Nc1cccc(Cl)c1,0.3,69*,86*,-0.042,0.1
Clc1ccccc1-c1nnc(-c2ccccc2Cl)o1,nt,nt,nt,-1.9,nt
CCOC(=O)c1c(NCc2ccc3c(c2)OCO3)c2ccccc2[nH]c1=O,0.9,13,74*,-0.062,0.3
Cc1ccc(-c2nc3sc4c(c3c(=O)n2N)CCCC4)cc1,0.4,58*,23,-0.71,0.8
S=c1[nH]nc(-c2ccncc2)n1Cc1ccco1,0.4,61*,33,-0.34,0.7
CCCCOc1ccc(Cl)cc1CSc1n[nH]c(C)n1,0.4,64*,85*,-3.5,0.2
CC(C)(C)OC(=O)[C@H](Cc1ccccc1)NC(=O)c1nc[nH]c1C(=O)NC1CCN(C(=O)OC(C)(C)C)CC1,nt,nt,nt,-1.2,nt
O=C(/C=C/c1ccccc1)N1CCN(c2ccc([N+](=O)[O-])c(N3CCOCC3)c2)CC1,0.3,72*,42,-1.9,0.6
COc1cc(/C=C/C(=O)NNc2c(F)c(F)cc(F)c2F)ccc1OC(F)F,0.9,8,73*,-4.3*,0.3
O=C(O)CC1SC(=Nc2ccccc2)N(c2ccccc2)C1=O (stereo not given),1.2,-17,-1,0.64,1
Cc1ccc(NC(=O)CCN2C(=O)CSC2=O)c(C)c1,nt,nt,nt,0.4,nt
CCOC(=O)c1cc2occc2n1Cc1ccc(F)cc1,0.8,20,0,-0.092,1
O=C(c1cnc2n(c1=O)CCS2)N1CCCc2ccccc21,nt,nt,nt,0.58,nt
CCC(C)COC(=O)C(C#N)c1nc2ccccc2nc1N1CCCCC1 (stereo not given),0.3,66*,50,-2.4,0.5
CCNC(=S)NNC(=O)Nc1ccccc1,1.1,-12,18,-0.4,0.8
O=C(CSc1oc(-c2cccs2)nc1S(=O)(=O)c1ccc(F)cc1)NCC1CCCO1 (stereo not given),0.5,50,64*,-0.92,0.4
CCC1C2CN(C(C)=O)CC=C2C(C#N)=C(N)C1(C#N)C#N (stereo not given),1,-1,4,2,1
CCCCCCC1NC(C(=O)O)CS1 (stereo not given),1,-4,3,-0.083,1
COc1cccc(CNC(=O)c2cc3oc4ccccc4c3n2C)c1OC,1.4,-42,-8,0.3,1.1
COc1ccc(NC(=O)c2cc(OC)c(OC)c(OC)c2)cn1,0.6,42,56*,0.2,0.4
COc1ccccc1CN(C)C(=O)c1ccc2c(c1)NC(=O)CS2,1.9,-94,93*,0.96,0.1
CC(C)(C)NC(=O)CSC(=Nc1cccc(F)c1)NC#N,0.7,32,6,0.083,0.9
SMILES,CYP2C9 activ,CYP2C9 inh,CYP2C19 inhib,Cav32 inh,CYP2C19 act
Cc1ccc(CN(C(=O)c2ccco2)C(C(=O)NC2CCCC2)c2ccc(N3CCOCC3)cc2)cc1 (stereo not given),nt,nt,nt,0.33,nt
CCOC(=O)N1CCN(C(=O)c2ccc3nc4ccsc4c(=O)n3c2)CC1,0.9,14,-2,nt,1
O=C(O)C1CC=CCC1C(=O)NCc1ccc2c(c1)OCO2 (stereo not given),nt,nt,nt,-0.66,nt
c1ccc(Cn2c(CNc3nc4ccccc4n3CCN3CCOCC3)nc3ccccc32)cc1,0.1,91*,90*,-1.8,0.1
c1ccc(-n2cnc3cc(NCc4ccccn4)ccc32)cc1,0.3,74*,85*,1,0.2
Cc1ccc(-n2ncc(-c3nnc(SCC(=O)NC4CCCC4)o3)c2N)cc1C,0.6,40,12,0.064,0.9
Cc1cc(C)nc(N/N=C/C(Cl)=C/c2ccccc2)n1,1.1,-6,2,0.44,1
Cc1ccc2nc(N3C(=O)C(O)=C(C(=O)c4ccco4)C3c3cccs3)sc2c1 (stereo not given),0,96*,9,-3.1*,0.9
CNC(=O)C1C2C=CC3(O2)C1C(=O)N(C1CC1)C3C(=O)NCc1ccc(OC)cc1 (stereo not given),1.3,-26,-16,0.26,1.2
COCCNc1nc(SCc2ccccc2)nc2sc3c(c12)CCC3,0.6,40,28,-4.5*,0.7
Cc1ccc(CNC(=O)Nc2ccccc2)cc1,0.7,32,92*,0.011,0.1
Cc1ccccc1N1C(=O)c2ccccc2N2C(=O)c3ccccc3C12 (stereo not given),0.7,32,4,-4.3*,1
NC(=O)c1ccc(-n2nnnc2Oc2ccccc2)cc1,1,3,22,-0.18,0.8
COC(=O)c1[nH]c2c(c1C)C(=O)CC(c1ccc(C)cc1)C2 (stereo not given),0.7,31,1,-0.48,1
Nn1c(=O)c2ccccc2n2c(SCc3ccc(C(F)(F)F)cc3)nnc12,0.5,50*,42,1.1,0.6
COCCCNC(=O)Cn1nnc(-c2ccccc2NC(=O)c2ccccc2F)n1,0.1,88*,57*,1,0.4
O=C(c1ccc2c(c1)OCO2)N1CCN(c2ccc(F)cc2)CC1,0.5,49,84*,0.74,0.2
CCOC(=O)N1CCC(n2c(SCC(=O)NCCC3=CCCCC3)nc3ccccc3c2=O)CC1,0.3,68*,58*,-5.1*,0.4
O=C(CSc1nc2c(c(=O)n1-c1ccc(F)cc1)SCC2)NCc1ccco1,0.9,8,3,-1,1
COc1ccc(-c2cc(-c3cccs3)c(C#N)c(SCC(=O)NCc3ccccc3)n2)cc1,0.5,53*,-1,-0.064,1
C1=C(CCNCC2CCCCC2)CCCC1,1,-1,88*,nt,0.1
CCCCCn1c(CNC(=O)c2cccs2)nc2ccccc21,nt,nt,nt,-1.9,nt
COc1cc(NC(=O)c2ccc(Br)o2)c(C(=O)O)cc1OC,1.1,-6,-15,0.74,1.1
CC(NC(=O)C1CCCCC1)C(c1cccs1)N1CCN(C)CC1 (stereo not given),nt,nt,nt,0.62,nt
Cc1cccc(N(C(=O)CCC(=O)Nc2cc(C)on2)C(C(=O)NC2CCCC2)c2ccncc2)c1 (stereo not given),0.2,84*,81*,0.42,0.2
SMILES,CYP2C9 activ,CYP2C9 inh,CYP2C19 inhib,Cav32 inh,CYP2C19 act
CCn1c(-c2ccsc2)nc2c1c(=O)[nH]c(=O)n2Cc1ccccc1,0.8,22,52*,0.0035,0.5
O=C(OCc1ccc(Cl)c(Cl)c1)c1ccccn1,0.5,53*,96*,0.0047,0
COCCN1Cc2cccc(C(=O)N3CCN(c4cc(C)ccc4C)CC3)c2C1=O,0.3,71*,75*,-0.039,0.3
c1ccc(Cc2ccc(OCCn3cncn3)cc2)cc1,0,98*,97*,-0.58,0
Cc1c(NC(C)c2ccccc2O)c(=O)n(-c2ccccc2)n1C (stereo not given),0.9,10,48,-0.11,0.5
CC1(c2ccc(Cl)cc2)NC(=O)N(CC(=O)N2CCCC2)C1=O (stereo not given),1.2,-18,-5,0.49,1.1
